Assay results reported in paper PMC4081100, “A DNA-binding-site landscape and regulatory network analysis for NAC transcription factors in Arabidopsis thaliana”.

What was measured:
Assay in all cases: universal protein binding microarray (PBM); transcription factors of Arabidopsis thaliana; high values mean tight binding
GST-ANAC092(1-176) = molecular target: T1, GST-ANAC092(1-176) (Arabidopsis thaliana, UniProt Q9FKA0 1-176); settings: protein: recombinant; tags: GST; chain copies: 2; dsDNA, one strand shown
T1 sequence: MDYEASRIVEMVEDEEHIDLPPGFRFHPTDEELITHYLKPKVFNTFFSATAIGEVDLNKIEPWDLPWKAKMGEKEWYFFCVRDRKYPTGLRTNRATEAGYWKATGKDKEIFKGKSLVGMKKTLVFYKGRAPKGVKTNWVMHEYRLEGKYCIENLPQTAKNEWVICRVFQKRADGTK
How it was run: (§1)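 Binding is expressed as the normalised enrichment score (E-score). Proteins carrying a GST tag, whether NAC-domain, full-length or DNA-binding-domain forms, were induced in cells, and zinc acetate was added for zinc-finger proteins. After purification on glutathione–Sepharose 4B and quantification by A280 or anti-GST western blot, each was applied in duplicate at 200 to 500 nM final to custom all-10-mer Agilent 4 × 180K arrays made double-stranded by primer extension. Gapped and ungapped 8-mers were scored.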

GST-ANAC019 NAC domain = molecular target: T2, GST-ANAC019 NAC domain (Arabidopsis thaliana, UniProt Q9C932 14-162); settings: protein: recombinant; tags: GST; chain copies: 2; dsDNA, one strand shown
T2 sequence: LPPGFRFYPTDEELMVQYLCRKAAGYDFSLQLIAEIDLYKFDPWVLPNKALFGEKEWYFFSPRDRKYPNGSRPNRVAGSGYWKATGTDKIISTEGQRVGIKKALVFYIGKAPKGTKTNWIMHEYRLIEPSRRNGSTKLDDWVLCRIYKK
How it was run: as §1

[1] = molecular target: T3, GST-ANAC092(1-285) full length (Arabidopsis thaliana, UniProt Q9FKA0 1-285); settings: protein: recombinant; tags: GST; chain copies: 2; dsDNA, one strand shown
T3 sequence: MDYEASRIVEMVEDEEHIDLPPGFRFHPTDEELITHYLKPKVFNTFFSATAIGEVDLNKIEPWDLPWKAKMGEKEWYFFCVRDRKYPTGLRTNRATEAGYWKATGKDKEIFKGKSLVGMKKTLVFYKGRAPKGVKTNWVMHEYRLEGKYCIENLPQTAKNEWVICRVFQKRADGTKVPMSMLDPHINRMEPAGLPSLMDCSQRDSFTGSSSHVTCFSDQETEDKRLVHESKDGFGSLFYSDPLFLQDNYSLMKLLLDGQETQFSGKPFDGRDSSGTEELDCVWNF
How it was run: as §1

GST-NST2(1-184) = molecular target: T4, GST-NST2(1-184) (Arabidopsis thaliana, UniProt Q9M274 1-184); settings: protein: recombinant; tags: GST; chain copies: 2; dsDNA, one strand shown
T4 sequence: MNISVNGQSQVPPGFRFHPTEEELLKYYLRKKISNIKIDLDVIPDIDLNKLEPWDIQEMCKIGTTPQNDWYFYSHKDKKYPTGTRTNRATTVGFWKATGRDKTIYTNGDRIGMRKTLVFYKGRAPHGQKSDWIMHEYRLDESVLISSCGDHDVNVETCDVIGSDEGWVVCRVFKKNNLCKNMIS
How it was run: as §1

GST-NTL8 NAC domain = molecular target: T5, GST-NTL8 NAC domain (Arabidopsis thaliana, UniProt Q9XIN7 14-156); settings: protein: recombinant; tags: GST; chain copies: 2; dsDNA, one strand shown
T5 sequence: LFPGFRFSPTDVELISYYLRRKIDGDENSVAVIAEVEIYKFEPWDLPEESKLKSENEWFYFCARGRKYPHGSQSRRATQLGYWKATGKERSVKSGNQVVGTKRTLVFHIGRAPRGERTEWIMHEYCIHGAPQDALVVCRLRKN
How it was run: as §1

GST-SND1(1-203) = molecular target: T6, GST-SND1(1-203) (Arabidopsis thaliana, UniProt Q9LPI7 1-203); settings: protein: recombinant; tags: GST; chain copies: 2; dsDNA, one strand shown
T6 sequence: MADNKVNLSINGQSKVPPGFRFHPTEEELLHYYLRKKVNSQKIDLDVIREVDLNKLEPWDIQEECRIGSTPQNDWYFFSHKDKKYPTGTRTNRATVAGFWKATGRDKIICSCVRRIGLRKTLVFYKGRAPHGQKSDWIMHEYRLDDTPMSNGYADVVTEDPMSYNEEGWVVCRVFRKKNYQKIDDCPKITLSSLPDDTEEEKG
How it was run: as §1

GST-VND3 NAC domain = molecular target: T7, GST-VND3 NAC domain (Arabidopsis thaliana, UniProt Q9FH59 12-162); settings: protein: recombinant; tags: GST; chain copies: 2; dsDNA, one strand shown
T7 sequence: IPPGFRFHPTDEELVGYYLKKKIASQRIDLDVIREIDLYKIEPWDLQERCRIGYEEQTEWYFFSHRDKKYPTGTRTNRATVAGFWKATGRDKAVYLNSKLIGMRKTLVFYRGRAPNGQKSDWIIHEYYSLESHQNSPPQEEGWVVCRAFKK
How it was run: as §1

GST-NTL6(1-168) = GST-NTL6(1-168) (Arabidopsis thaliana, UniProt Q9SCK6 1-168); settings: protein: recombinant; tags: GST; chain copies: 2; dsDNA, one strand shown
How it was run: as §1

GST-ANAC055(1-171) = molecular target: T8, GST-ANAC055(1-171) (Arabidopsis thaliana, UniProt Q9LDY8 1-171); settings: protein: recombinant; tags: GST; chain copies: 2; dsDNA, one strand shown
T8 sequence: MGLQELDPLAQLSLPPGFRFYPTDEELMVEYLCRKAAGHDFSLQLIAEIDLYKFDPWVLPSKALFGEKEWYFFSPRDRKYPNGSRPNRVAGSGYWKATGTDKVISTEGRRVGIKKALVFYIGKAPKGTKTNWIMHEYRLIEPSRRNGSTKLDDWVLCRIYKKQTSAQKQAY
How it was run: as §1

GST-ATAF1 NAC domain = molecular target: T9, GST-ATAF1 NAC domain (Arabidopsis thaliana, UniProt Q39013 7-158); settings: protein: recombinant; tags: GST; chain copies: 2; dsDNA, one strand shown
T9 sequence: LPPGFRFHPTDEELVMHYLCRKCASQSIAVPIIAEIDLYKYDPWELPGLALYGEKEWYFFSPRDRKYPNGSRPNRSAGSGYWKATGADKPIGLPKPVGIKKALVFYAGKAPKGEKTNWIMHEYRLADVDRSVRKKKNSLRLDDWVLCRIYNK
How it was run: as §1

GST-NAP(1-166) = molecular target: T10, GST-NAP(1-166) (Arabidopsis thaliana, UniProt O49255 1-166); settings: protein: recombinant; tags: GST; chain copies: 2; dsDNA, one strand shown
T10 sequence: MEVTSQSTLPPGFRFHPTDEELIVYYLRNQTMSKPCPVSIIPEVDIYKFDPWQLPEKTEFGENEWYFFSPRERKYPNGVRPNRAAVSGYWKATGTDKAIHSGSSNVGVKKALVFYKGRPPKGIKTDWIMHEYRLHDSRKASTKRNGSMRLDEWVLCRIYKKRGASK
How it was run: as §1

GST-VND7 NAC domain = molecular target: T11, GST-VND7 NAC domain (Arabidopsis thaliana, UniProt Q9C8W9 9-158); settings: protein: recombinant; tags: GST; chain copies: 2; dsDNA, one strand shown
T11 sequence: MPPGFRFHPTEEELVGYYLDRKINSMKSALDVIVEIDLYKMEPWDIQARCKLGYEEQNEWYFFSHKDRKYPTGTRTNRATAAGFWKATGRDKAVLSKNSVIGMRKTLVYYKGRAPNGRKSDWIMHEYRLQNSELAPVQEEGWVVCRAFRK
How it was run: as §1

GST-WRKY1(266-371) = GST-WRKY1(266-371) (Arabidopsis thaliana, UniProt Q9SI37 266-371); settings: protein: recombinant; tags: GST; dsDNA, one strand shown
How it was run: as §1

Sequence of GST-NTL6(1-168) (Q9SCK6 1-168): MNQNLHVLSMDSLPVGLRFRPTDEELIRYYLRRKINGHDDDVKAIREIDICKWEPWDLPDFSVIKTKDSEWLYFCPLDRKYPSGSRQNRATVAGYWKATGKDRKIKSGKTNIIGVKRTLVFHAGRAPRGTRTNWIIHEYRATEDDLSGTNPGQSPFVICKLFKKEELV
Sequence of GST-WRKY1(266-371) (Q9SI37 266-371): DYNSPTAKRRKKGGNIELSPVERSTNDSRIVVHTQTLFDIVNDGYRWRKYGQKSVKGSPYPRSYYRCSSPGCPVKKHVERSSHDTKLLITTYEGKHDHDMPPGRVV

Row | Sequence | binding signal (GST-ANAC092(1-176)) [E-score] | binding signal (GST-ANAC019 NAC domain) [E-score] | binding signal [1] [E-score] | binding signal (GST-NST2(1-184)) [E-score] | binding signal (GST-NTL8 NAC domain) [E-score] | binding signal (GST-SND1(1-203)) [E-score] | binding signal (GST-VND3 NAC domain) [E-score] | binding signal (GST-NTL6(1-168)) [E-score] | binding signal (GST-ANAC055(1-171)) [E-score] | binding signal (GST-ATAF1 NAC domain) [E-score] | binding signal (GST-NAP(1-166)) [E-score] | binding signal (GST-VND7 NAC domain) [E-score] | binding signal (GST-WRKY1(266-371)) [E-score]
1 | CCACGCTA | 0.405 | 0.155 | 0.432 | 0.219 | 0.0925 | 0.329 | 0.0665 |  |  |  |  |  | 
2 | GTCAACAA |  |  | 0.136 | 0.101 | 0.0573 | 0.177 |  | 0.0834 | 0.163 | 0.191 | 0.075 | 0.07 | 0.478
3 | CACGCGAC | 0.421 |  | 0.462 | 0.161 |  | 0.351 |  |  |  |  | 0.0736 | 0.064 | 0.11
4 | AAGGAATG | 0.153 | 0.0613 | 0.115 | 0.196 | 0.293 | 0.227 |  | 0.422 | 0.0506 | 0.07 |  | 0.0905 | 0.0844
5 | GGCGTGTA | 0.4 | 0.198 | 0.439 | 0.14 |  | 0.142 | 0.118 |  | 0.109 | 0.163 | 0.13 |  | 
6 | AAGGAATC | 0.172 |  | 0.251 | 0.0867 | 0.328 | 0.292 | 0.0823 | 0.42 |  | 0.0816 |  |  | 
7 | GAAGAAAC | 0.203 | 0.123 | 0.0911 | 0.197 | 0.423 | 0.126 |  | 0.295 | 0.168 | 0.194 |  | 0.0868 | 
8 | CCACGCCA | 0.372 | 0.0852 | 0.415 | 0.0528 |  | 0.141 |  |  | 0.0687 | 0.145 | 0.0773 | 0.102 | 
9 | TGACTTAA |  |  | 0.102 | 0.183 |  | 0.249 |  | 0.342 |  | 0.107 |  | 0.089 | 0.427
10 | TGAAGGAA | 0.108 | 0.0877 | 0.0772 | 0.197 | 0.469 | 0.342 |  | 0.379 | 0.0856 | 0.0713 |  | 0.0645 | 
11 | CGTTGACA |  |  |  |  |  | 0.0727 |  |  |  |  |  |  | 0.464
12 | GGCGTAAC | 0.21 |  | 0.277 | 0.129 |  | 0.421 |  |  |  | 0.0594 | 0.0618 | 0.0835 | 
13 | GCGTCAAA |  |  | 0.0819 | 0.052 | 0.0775 | 0.0924 |  |  |  |  |  | 0.0799 | 0.409
14 | TGAAGCAA | 0.232 | 0.0575 | 0.32 | 0.314 | 0.422 | 0.447 |  | 0.389 |  |  |  | 0.187 | 
15 | CGTAGACC |  |  |  |  |  | 0.0522 |  |  |  |  |  |  | 0.434
16 | AGGAAAGC | 0.23 | 0.214 | 0.0813 | 0.0888 | 0.436 | 0.188 |  | 0.253 | 0.119 | 0.124 | 0.0763 | 0.177 | 
17 | ACGCTATC | 0.43 | 0.106 | 0.454 | 0.303 |  | 0.431 |  |  |  | 0.0721 | 0.104 | 0.0789 | 
18 | CTTGCTTC | 0.288 | 0.0507 | 0.368 | 0.204 | 0.303 | 0.403 |  | 0.295 |  |  |  | 0.0829 | 
